Laboratory results as given in the supplement of paper PMC11732987, “Enantioselective OTUD7B fragment discovery through chemoproteomics screening and high-throughput optimisation” (Communications Chemistry, 2025).

Legend:
Assay in all cases: log2 ratio of Biotin-Ahx-Ub-VS probe labelling (fragment/DMSO); higher = less target engagement (more negative = stronger competition), active = hit call of the paper (q ≤ 0.05, log2 ratio ≤ -1)
Details in all cases: compound concentration: 200 uM; treatment time: 3 h
[1] = target: USP9X (UniProt Q93008)
In short: (§1)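 HEK293T lysate (495 µg per sample, in Tris/CHAPS/IGEPAL buffer with protease inhibitors) was treated in triplicate with fragment at 200 µM or with DMSO for 3 h. It was then treated with Biotin-Ahx-Ub-VS (0.5 µM final) for 1 h. Labelled DUBs were NeutrAvidin-enriched, digested with LysC and trypsin, and run by diaPASEF LC-MS/MS. Spectronaut label-free quantities were global-median-normalised. Values are average log2 ratios fragment/DMSO by unpaired t-test, using proteins with ≥2 unique peptides.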

[2] = target: UniProt O00487
UniProt O00487, sequence (O00487 whole entry): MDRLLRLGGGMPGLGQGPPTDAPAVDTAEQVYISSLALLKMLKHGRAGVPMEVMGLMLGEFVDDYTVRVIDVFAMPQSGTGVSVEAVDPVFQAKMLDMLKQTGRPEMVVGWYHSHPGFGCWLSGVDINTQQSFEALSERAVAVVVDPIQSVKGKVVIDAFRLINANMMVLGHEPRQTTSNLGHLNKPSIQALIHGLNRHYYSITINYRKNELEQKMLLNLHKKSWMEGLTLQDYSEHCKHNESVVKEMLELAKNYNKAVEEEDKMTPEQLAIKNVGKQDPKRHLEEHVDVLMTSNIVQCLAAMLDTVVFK
In short: as §1

[3] = target: UniProt O00507
UniProt O00507, sequence (O00507 whole entry): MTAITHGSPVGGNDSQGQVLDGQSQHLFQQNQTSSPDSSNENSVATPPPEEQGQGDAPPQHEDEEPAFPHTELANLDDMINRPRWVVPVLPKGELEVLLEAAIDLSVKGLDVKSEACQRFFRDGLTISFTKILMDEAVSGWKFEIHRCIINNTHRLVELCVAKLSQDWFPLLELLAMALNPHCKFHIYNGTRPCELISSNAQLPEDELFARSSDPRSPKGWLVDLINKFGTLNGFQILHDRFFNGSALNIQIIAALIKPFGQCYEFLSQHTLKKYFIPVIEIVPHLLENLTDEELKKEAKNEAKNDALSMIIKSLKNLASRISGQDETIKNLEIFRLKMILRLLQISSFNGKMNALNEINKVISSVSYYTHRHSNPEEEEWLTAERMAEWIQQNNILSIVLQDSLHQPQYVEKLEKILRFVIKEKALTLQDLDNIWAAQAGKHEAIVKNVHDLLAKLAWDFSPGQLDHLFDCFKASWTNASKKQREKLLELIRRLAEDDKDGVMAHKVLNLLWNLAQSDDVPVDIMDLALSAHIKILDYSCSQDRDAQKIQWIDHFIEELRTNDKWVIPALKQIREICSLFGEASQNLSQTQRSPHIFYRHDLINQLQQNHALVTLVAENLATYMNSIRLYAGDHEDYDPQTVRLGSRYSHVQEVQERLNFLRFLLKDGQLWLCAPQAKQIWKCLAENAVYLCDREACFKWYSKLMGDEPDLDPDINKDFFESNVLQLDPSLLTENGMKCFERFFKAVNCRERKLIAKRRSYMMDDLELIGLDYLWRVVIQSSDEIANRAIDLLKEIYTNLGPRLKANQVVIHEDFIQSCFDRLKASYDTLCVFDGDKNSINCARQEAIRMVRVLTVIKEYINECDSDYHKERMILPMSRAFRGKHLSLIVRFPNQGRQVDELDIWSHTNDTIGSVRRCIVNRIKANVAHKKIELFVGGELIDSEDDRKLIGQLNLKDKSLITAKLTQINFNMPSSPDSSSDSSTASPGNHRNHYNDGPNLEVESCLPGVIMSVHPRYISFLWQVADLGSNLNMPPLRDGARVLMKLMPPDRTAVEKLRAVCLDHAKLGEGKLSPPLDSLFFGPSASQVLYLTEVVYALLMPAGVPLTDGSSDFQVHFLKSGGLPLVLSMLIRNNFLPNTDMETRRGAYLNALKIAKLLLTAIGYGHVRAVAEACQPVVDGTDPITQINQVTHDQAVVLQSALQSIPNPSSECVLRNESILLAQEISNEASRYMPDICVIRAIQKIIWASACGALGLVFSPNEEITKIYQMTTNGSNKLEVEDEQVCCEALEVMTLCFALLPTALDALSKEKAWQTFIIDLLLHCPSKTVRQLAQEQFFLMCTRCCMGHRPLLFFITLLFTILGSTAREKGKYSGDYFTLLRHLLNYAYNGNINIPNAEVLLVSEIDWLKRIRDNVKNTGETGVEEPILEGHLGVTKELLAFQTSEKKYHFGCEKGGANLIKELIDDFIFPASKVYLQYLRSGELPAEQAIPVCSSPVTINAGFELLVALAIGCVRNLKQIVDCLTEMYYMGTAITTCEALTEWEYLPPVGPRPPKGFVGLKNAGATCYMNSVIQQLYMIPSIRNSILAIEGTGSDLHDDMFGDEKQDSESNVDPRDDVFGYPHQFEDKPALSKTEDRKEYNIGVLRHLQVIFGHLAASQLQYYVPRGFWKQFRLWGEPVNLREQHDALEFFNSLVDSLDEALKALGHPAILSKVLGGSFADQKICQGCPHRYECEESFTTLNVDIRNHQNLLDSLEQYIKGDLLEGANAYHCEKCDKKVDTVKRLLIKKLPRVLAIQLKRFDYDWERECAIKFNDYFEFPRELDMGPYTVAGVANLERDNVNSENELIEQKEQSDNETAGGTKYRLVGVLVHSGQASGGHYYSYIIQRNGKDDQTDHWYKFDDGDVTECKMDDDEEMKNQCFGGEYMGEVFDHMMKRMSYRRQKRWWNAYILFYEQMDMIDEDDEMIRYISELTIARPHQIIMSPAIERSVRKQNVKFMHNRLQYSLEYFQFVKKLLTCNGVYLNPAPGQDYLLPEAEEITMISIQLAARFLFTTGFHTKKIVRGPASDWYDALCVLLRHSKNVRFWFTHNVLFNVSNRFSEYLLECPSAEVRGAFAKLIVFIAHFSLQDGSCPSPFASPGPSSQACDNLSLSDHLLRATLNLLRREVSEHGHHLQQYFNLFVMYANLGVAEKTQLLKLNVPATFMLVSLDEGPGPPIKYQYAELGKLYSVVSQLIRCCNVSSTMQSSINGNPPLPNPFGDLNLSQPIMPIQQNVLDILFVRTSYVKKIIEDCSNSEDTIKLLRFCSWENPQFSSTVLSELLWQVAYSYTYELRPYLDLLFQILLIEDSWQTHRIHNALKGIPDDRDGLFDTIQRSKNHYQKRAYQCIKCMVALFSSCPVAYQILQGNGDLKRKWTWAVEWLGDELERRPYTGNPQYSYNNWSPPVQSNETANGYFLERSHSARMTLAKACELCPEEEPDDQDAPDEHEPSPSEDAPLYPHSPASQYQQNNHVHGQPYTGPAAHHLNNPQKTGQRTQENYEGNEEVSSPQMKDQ
In short: as §1

[4] = target: UniProt P51784
UniProt P51784, sequence (P51784 whole entry): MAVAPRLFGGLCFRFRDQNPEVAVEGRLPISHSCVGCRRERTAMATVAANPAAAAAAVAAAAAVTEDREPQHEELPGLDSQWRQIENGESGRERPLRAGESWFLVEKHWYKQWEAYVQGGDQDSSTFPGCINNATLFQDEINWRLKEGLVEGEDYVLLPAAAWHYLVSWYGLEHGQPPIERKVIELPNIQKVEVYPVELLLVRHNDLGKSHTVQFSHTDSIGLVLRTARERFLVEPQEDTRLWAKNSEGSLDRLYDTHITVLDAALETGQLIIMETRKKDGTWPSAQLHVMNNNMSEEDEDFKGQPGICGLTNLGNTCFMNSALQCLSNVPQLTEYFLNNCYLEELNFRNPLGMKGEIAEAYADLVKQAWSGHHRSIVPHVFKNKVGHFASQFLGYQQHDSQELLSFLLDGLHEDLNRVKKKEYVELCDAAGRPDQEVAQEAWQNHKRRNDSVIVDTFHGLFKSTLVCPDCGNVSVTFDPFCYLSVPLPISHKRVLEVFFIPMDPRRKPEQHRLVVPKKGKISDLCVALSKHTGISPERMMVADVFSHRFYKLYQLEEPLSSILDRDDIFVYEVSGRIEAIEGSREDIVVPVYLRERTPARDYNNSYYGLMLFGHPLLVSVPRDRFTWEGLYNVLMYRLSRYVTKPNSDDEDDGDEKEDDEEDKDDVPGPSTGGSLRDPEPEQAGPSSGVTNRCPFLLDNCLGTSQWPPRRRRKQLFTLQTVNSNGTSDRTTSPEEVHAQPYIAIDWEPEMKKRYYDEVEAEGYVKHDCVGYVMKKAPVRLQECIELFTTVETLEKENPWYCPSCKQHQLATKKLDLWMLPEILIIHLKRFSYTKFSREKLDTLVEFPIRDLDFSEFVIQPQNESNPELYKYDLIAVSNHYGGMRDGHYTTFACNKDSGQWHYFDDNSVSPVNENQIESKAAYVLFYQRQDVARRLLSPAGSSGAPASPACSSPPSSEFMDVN
In short: as §1

[5] = target: T1, UniProt Q5T2D3
T1 sequence (whole entry): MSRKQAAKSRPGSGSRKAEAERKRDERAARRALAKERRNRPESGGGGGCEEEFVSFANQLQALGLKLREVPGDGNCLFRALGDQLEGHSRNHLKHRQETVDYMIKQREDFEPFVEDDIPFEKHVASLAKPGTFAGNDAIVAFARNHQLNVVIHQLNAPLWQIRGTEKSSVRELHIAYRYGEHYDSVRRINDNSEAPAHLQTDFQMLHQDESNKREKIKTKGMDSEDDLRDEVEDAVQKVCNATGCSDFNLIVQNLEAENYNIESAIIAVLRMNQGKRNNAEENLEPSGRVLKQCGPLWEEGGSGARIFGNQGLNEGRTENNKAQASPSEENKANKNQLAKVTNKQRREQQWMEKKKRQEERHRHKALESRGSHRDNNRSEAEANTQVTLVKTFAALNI
In short: as §1

[6] = target: T2, UniProt Q8TE49
T2 sequence (whole entry): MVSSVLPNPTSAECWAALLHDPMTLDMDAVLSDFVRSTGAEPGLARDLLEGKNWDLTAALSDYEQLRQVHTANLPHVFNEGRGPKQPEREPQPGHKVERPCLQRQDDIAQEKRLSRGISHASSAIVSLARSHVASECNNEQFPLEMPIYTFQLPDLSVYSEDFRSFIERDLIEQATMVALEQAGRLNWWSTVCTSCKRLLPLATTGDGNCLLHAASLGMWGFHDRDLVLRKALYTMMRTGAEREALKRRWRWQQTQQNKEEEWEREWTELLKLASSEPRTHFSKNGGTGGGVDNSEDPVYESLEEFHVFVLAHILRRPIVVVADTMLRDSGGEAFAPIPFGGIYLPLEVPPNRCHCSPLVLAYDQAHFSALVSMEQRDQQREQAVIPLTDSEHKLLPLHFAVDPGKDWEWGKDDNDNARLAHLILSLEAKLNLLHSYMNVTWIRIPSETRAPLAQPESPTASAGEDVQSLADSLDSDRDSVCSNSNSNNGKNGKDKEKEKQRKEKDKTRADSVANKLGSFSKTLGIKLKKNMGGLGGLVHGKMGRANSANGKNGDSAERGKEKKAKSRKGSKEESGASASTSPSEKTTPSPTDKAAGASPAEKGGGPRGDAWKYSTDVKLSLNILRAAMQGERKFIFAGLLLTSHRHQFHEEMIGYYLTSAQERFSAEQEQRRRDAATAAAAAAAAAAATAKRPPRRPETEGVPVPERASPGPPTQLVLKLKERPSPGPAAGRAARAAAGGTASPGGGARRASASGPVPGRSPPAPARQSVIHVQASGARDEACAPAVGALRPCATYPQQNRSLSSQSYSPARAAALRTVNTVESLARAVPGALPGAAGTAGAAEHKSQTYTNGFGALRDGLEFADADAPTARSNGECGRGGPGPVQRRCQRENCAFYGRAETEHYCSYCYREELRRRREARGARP
In short: as §1

[7] = target: T3, UniProt Q9P2H5
T3 sequence (whole entry): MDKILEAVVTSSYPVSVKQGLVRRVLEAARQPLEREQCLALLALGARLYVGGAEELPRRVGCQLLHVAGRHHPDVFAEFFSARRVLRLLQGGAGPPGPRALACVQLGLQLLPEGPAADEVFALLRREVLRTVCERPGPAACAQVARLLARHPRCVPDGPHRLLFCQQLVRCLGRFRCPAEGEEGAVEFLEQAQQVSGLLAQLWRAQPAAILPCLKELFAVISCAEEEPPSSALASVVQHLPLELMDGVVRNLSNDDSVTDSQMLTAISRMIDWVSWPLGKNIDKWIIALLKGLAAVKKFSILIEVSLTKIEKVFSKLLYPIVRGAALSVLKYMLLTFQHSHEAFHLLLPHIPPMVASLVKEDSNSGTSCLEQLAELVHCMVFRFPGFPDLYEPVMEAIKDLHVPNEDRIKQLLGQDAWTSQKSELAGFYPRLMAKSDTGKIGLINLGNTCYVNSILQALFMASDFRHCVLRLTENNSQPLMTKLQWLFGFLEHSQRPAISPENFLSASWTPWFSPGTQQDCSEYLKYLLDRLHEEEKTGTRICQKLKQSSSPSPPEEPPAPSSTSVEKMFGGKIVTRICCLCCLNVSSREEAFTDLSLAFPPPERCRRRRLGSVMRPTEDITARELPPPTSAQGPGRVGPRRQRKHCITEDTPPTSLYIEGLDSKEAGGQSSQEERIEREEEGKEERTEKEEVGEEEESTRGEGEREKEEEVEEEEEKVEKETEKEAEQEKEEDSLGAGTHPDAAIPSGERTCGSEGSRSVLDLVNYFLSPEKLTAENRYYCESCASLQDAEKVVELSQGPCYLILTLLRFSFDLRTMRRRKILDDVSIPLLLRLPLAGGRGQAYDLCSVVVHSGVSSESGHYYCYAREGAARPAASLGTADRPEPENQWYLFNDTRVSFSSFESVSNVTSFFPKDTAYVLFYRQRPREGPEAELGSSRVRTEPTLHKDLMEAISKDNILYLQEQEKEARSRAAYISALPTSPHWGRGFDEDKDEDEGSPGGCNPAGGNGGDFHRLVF
In short: as §1

[8] = target: T4, UniProt Q9UGI0
T4 sequence (whole entry): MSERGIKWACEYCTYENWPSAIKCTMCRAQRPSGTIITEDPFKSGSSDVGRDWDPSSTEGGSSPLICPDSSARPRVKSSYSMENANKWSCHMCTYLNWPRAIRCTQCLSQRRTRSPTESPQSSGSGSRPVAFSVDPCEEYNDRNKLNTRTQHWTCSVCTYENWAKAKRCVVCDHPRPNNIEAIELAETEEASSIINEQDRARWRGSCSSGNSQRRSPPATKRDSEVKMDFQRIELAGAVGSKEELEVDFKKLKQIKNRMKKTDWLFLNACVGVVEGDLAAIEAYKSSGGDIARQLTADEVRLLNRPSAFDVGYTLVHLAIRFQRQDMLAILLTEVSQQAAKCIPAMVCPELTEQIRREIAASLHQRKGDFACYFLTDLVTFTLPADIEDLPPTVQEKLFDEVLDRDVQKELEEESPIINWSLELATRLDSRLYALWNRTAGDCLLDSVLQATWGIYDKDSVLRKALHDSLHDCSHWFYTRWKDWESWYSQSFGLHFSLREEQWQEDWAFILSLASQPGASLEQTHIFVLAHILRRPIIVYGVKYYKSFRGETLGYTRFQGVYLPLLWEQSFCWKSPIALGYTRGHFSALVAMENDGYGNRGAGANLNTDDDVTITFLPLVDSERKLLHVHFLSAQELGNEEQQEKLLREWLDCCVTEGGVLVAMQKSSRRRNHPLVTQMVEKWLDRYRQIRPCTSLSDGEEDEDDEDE
In short: as §1

[9] = target: T5, YOD1 (UniProt Q5VVQ6)
T5 sequence (whole entry): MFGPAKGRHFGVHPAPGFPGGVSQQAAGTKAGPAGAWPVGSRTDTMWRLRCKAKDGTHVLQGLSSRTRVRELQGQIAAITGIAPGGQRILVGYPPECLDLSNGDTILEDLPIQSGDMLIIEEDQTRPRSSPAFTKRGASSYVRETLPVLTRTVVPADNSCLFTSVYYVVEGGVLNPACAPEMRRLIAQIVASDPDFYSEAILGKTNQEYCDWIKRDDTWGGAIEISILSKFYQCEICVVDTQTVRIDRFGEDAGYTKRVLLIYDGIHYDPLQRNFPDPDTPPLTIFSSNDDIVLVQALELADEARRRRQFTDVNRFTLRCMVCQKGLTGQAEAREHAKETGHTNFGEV
In short: as §1

Measured: log2 ratio of Biotin-Ahx-Ub-VS probe labelling

Cl.O=C(CCl)N1CCn2cncc2C1
inactive: [1] -0.0687 | [2] -0.0669 | [3] -0.138 | [4] -0.251 | [5] -0.246 | [6] -0.433 | [7] -0.128 | [8] -0.182 | [9] -0.133
